# Compounds with a hit are over-represented: about 7.3% of the library has one in this group of screens.
# SMN2 splice enh: increases expression of the SMN2 splice variant; HEK293 SMN2-luciferase splicing reporter, luminescence, 30-36 h; Potency, µM (doses to about 46.1 µM), for the others: top-dose activity change, positive = activation, most hits filed as activators; 2.8% of 210,000 active; AID 1458; note: % of control where 0% means no effect; nearly all actives have a fitted effect of over 55% in size
#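 HEK293 cells carry an SMN2 minigene-luciferase reporter in which exon 7 inclusion puts luciferase in frame. Cells were seeded at 2000 cells/well, attached for 10-12 hours, then exposed to compounds for 30-36 hours at 37C before ONE-Glo luminescence.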
# Rab9 promoter act: activators of Rab9 promoter; Huh7 Rab9 promoter-luciferase reporter, luminescence, 24 h; 2.8% of 320,000 active; Potency, µM (series often up to 9.22 µM), for inactives: top-dose activation, negative = inhibition, actives largely listed as activators; note: % of control where 0% means no effect; nearly all actives have a fitted effect of over 60% in size
#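 Luminescence from Amplite-detected luciferase (10 minutes, ambient) reports Rab9 promoter activation. Before that, stable Rab9-luciferase Huh7 cells (1500/well, reduced-serum OP-MEM I plus 10% FBS) were exposed to compound for 24 hours at 37C.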
# p53 reactivator: restores transcriptional activity of mutant p53 | H1299 p53-A138V BP100-luciferase reporter, luminescence, 24 h | 0.063% of 320,000 active | Potency, µM (doses to about 92.2 µM), for the others: at the top dose activity change, positive = activation, actives largely listed as activators; note: % of control where 0% means no effect; nearly all actives have a fitted effect of over 45% in size
#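 H1299 (p53-null), stable ts p53-A138V + BP100-Luc; 1000 cells/well, Opti-MEM/10% FBS; cpd 4 pt, 1:5; 24 h, 37 deg C, 5% CO2; detection reagent 10 min RT; luminescence.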
# ELG1 genotox: inducers of genotoxicity in HEK293T ELG1-luciferase cells. AID 504466. HEK293T ELG1-luciferase reporter, luminescence, 16 h. 1.3% of 330,000 active. Potency, µM (top dose mostly 46 µM), inactives show top-dose activity change, positive = activation, usual class: activators; note: % of control where 0% means no effect; nearly all actives have a fitted effect of over 60% in size
#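 16 hr compound incubation (37 °C, 5% CO2) of HEK293T cells carrying luciferase-tagged ELG1; luciferase then measured by ONE-Glo luminescence after 30 min at RT.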
# NPC1 prom act: NPC1 promoter activation | AID 485313 | Potency, µM (highest dose often 9.22 µM), without a hit: at the highest dose activation, usual class: activators | Huh7 NPC1 promoter luciferase reporter, 24 h | 2.4% of 320,000 active; note: % of control where 0% means no effect; nearly all actives have a fitted effect of over 60% in size
#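 Stably transfected Huh7 (NPC1 promoter→luciferase), 1500 cells/well in Opti-MEM + 10% FBS, 2 h settle, then compound 24 h at 37 °C. Luminescence after 10 min with Amplite reagent.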
# FLuc counter: firefly luciferase modulation, counter-screen for miR-21 project; purified FLuc, Km substrates, luminescence inhibition; P08659; AID 588342; Potency, µM (titrated, usually from 57.5 µM), for inactives: at the top dose activity change, negative = inhibition, actives largely listed as inhibitors; 6.9% of 360,000 active;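 note: plate controls were vehicle for no effect and reference inhibitor for full effect; nearly all actives have a fitted effect of over 55% in size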
# Target sequence (P08659 whole entry, looked up): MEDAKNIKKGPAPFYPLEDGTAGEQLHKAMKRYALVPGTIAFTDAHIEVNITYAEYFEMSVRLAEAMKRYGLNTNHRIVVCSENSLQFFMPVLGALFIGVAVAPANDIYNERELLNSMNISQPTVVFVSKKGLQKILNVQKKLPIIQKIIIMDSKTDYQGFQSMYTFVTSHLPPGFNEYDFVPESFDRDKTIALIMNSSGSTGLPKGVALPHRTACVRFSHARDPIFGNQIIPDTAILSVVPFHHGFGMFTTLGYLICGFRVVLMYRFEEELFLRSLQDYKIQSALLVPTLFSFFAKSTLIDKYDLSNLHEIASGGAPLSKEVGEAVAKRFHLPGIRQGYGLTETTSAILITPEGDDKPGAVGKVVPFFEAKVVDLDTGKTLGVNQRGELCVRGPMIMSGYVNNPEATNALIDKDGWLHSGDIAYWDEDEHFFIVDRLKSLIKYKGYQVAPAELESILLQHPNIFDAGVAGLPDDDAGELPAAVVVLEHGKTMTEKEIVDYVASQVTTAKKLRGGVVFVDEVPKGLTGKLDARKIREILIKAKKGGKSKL
#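 Purified P. pyralis luciferase (10nM final) with 10uM D-luciferin and 10uM ATP (Km levels) in 50mM Tris acetate pH 7.5, 10mM Mg acetate, 0.01% Tween-20, 0.05% BSA; qHTS 6-point titration, ~60 µM downward; luminescence read.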
# Numbers without * were called inactive; ? = inconclusive; · = no result shown; [ ] = remark or other dose. Calls come from the whole dose curve; as a rule, active = well fitted curve in the direction sought with a large enough effect; inconclusive = small, poorly fitted or top-dose-only effect, or another doubt; inactive = no such curve, though single readings can be large; an effect the other way counts as inactive or inconclusive. Potency is the fitted concentration of half-maximal effect.
SMILES,SMN2 splice enh,Rab9 promoter act,p53 reactivator,ELG1 genotox,NPC1 prom act,FLuc counter
CCN(CC(=O)Nc1ccc2c(c1)OCCO2)C(=O)c1ccc(S(=O)(=O)N(C)C)cc1,·,-1.5%,-4.9%,-1.7%,3.3%,3.9%
COc1c(C(=O)Nc2ccc(Cc3ccncc3)cc2)ccc2ccccc12,-53.6%,-4.5%,4.3%,-0.1%,3.9%,19µM*
COCCn1c(C)cc(C(=O)CSc2nnc(C)s2)c1C,-58.0%,·,·,·,·,1.69µM*
COc1ccc(-c2cc3ccc(OCC(C)=O)cc3oc2=O)cc1OC,·,2µM*,?,?,3.98µM*,15.1µM*
CC(=O)O[C@H](C(=O)O[C@@H]1C[C@@H](CCC[C@H]2O[C@H](C(=O)OC(C)C)CC[C@@H]2C)O[C@@H](CC#N)C1)c1ccccc1,6.7%,·,·,·,·,·
O=C(NCc1ccc(F)cc1)c1cnc(N2CCOCC2)c2ccccc12,·,·,·,·,·,4.5%
Cc1ccc(S(=O)(=O)Nc2ccc(C(=O)NCCCn3ccnc3)cc2)cc1[N+](=O)[O-],·,1.1%,?,1.8%,-2.8%,-1.4%
Cc1cccc(C(=O)N2CCCCCC2)c1,-10.0%,8.4%,-1.8%,2.1%,1.8%,-1.7%
Cc1cc(=O)oc2cc(OCC(=O)N3CCOCC3)c(Cl)cc12,·,·,-6.5%,1.3%,·,·
COc1c(CC(=O)c2cc3c(cc2O)OC(C)(C)C(O)C3)ccc2c1C=CC(C)(C)O2 (stereo unspecified),-21.5%,·,·,·,·,·
COc1cccc(OCc2cc(C(=O)N(C)CCOc3ccc(C)cc3)no2)c1,·,2.82µM*,?,?,3.55µM*,13.5µM*
Nc1ccc2nc(N3CCOCC3)sc2c1,15.8µM*,2µM*,0.1%,?,?,?
O=C(NC1=NCCS1)c1cccs1,28.2µM*,15.8%,3.6%,18.9%,4.5%,-19.3%
COc1ccc(-c2cc(C(=O)O)c3sc(N4CCCCC4)nc3n2)cc1OC,4.2%[1.84 µM],9.8%,-1.8%,1.0%,1.0%,4.78µM*
CCc1ccc(NC(=O)c2cnn(-c3ccccc3)c2C2CCNCC2)cc1,-3.7%,6.0%,11.7%,-4.7%,-5.0%,-4.0%
CCc1ccc(C2=NNC(=Nc3cccc(S(=O)(=O)N(C)C)c3)SC2)cc1,-79.9%,10.0%,5.6%,3.7%,22.5%,10.7µM*
COc1ccc(CNC(=O)c2cc(-c3ccc(OC)cc3)on2)cc1,-9.7%,·,·,·,·,4.8%
CCOC(=O)c1cccc(NC(=O)CCCn2c(C)c3cnn(-c4ccccc4)c(=O)c3c2C)c1,-6.9%,·,·,·,·,1.2%
O=C(N/N=C/c1cn(Cc2cccc(F)c2)c2ccccc12)c1cc(O)cc(O)c1,·,0.7%,-9.6%,2.2%,-0.5%,16.9µM*
Cc1ccc(NC(=O)Cc2c(O)c3ccccc3[nH]c2=O)c(C)c1,·,-0.2%,-0.1%,-0.7%,1.5%,16.9µM*
Cc1ccc(CCNC(=O)Cn2ncc3c(=O)oc4ccccc4c32)cc1,7.6%,·,·,·,·,-6.9%
Cc1ccc(NC(=O)Cn2cccc2)c(Br)c1,13.5%,15.0%,?,8.2%,1.4%,-7.0%
CC(C)(C)C(=O)Nc1ccc(-c2nc3ccc(NC(=O)C(C)(C)C)cc3[nH]2)cc1,?,·,·,·,·,1.9µM*
COc1cccc(-c2cc(C(=O)Nc3cccnc3)no2)c1,-8.0%,-1.4%,?,?,-1.8%,1.35µM*
COc1ccc(NC(=O)OC(C)C)cc1,11.2µM*,2.24µM*,9.3%,?,2µM*,12µM*
Cc1cc(NS(=O)(=O)c2cn(C)c(C)n2)ccc1Br,·,·,·,·,·,7.0%
c1ccc2sc(N3CCOCC3)nc2c1,?,?,18.2%,?,?,?
Cc1ccc(NC(=O)c2ccn(C)n2)c(Br)c1,2µM*,3.16µM*,?,5.17µM*,?,6.01µM*
COc1cc(/C=C(/C#N)c2nc3ccccc3c(=O)[nH]2)ccc1O,5.1%,6.4%,?,4.5%,11.5%,8.49µM*
